For five compounds, inhibition results are on record in ChEMBL document CHEMBL1961873, “Compounds: GSK PKIS; Assays: Nanosyn kinase panel” (2012).

Assay [1] addresses T1, 3-phosphoinositide-dependent protein kinase 1 (Homo sapiens) (UniProt O15530).
T1 sequence (whole entry): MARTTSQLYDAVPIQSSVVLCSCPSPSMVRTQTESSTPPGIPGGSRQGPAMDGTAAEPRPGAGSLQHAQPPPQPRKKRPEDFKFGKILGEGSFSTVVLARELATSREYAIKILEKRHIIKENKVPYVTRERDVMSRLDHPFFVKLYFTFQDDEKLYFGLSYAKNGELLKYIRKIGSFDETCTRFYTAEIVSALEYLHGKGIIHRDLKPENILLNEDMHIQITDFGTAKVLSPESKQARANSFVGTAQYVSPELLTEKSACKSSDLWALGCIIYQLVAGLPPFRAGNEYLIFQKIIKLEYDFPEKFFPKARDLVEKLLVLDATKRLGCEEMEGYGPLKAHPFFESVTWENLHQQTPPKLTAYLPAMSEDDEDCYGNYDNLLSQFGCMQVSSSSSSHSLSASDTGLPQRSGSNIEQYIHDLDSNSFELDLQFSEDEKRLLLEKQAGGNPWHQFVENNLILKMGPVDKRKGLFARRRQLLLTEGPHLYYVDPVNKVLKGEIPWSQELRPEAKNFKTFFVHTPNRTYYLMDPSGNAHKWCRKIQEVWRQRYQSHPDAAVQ
Conditions: at 0.1 µM.

In assay [2] the target is cAMP-dependent protein kinase catalytic subunit alpha (Homo sapiens) (UniProt P17612). Conditions: at 0.1 µM.
The target is the same in assay [3]. Conditions: at 1 µM.
In assay [4] the target is Protein kinase C alpha type (Homo sapiens) (UniProt P17252). Conditions: at 0.1 µM.
For assay [5] the target is unchanged. Conditions: at 1 µM.
Assay [6] concerns the target Protein kinase C beta type (Homo sapiens) (UniProt P05771). Conditions: at 0.1 µM.
The target is the same in assay [7]. Conditions: at 1 µM.
Assay [8] has as its target Protein kinase C eta type (Homo sapiens) (UniProt P24723). Conditions: at 0.1 µM.
For assay [9] the target is unchanged. Conditions: at 1 µM.
Assay [10] has as its target Protein kinase C gamma type (Homo sapiens) (UniProt P05129). Conditions: at 0.1 µM.
For assay [11] the target is unchanged. Conditions: at 1 µM.
For assay [12], the target named is T2, Protein kinase C iota type (Homo sapiens) (UniProt P41743).
T2 sequence (whole entry): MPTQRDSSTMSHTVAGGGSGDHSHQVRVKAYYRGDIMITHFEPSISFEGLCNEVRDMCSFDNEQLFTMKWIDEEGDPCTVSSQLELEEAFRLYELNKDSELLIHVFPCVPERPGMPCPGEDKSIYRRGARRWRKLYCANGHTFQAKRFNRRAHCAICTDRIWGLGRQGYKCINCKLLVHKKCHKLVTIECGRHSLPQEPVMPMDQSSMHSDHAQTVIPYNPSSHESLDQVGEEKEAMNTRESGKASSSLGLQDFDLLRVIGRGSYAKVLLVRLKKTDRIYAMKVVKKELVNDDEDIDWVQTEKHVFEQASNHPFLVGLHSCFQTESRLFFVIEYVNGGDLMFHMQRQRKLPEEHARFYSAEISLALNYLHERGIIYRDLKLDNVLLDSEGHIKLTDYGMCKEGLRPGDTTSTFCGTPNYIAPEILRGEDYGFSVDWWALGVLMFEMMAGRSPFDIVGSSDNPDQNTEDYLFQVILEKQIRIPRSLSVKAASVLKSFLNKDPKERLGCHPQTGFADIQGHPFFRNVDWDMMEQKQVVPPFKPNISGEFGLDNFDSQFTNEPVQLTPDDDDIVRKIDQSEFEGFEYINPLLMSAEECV
Conditions: at 0.1 µM.

Assay [13] deals with T2, Protein kinase C iota type (Homo sapiens). Conditions: at 1 µM.
Assay [14] has as its target Protein kinase C theta type (Homo sapiens) (UniProt Q04759). Conditions: at 0.1 µM.
Assay [15] shares this target. Conditions: at 1 µM.
The target of assay [16] is Protein kinase C beta type (Homo sapiens) (UniProt P05771). Conditions: at 0.1 µM. This is another data set of the same source.
Protein kinase C beta type (Homo sapiens), sequence (P05771 2-671 limits assumed): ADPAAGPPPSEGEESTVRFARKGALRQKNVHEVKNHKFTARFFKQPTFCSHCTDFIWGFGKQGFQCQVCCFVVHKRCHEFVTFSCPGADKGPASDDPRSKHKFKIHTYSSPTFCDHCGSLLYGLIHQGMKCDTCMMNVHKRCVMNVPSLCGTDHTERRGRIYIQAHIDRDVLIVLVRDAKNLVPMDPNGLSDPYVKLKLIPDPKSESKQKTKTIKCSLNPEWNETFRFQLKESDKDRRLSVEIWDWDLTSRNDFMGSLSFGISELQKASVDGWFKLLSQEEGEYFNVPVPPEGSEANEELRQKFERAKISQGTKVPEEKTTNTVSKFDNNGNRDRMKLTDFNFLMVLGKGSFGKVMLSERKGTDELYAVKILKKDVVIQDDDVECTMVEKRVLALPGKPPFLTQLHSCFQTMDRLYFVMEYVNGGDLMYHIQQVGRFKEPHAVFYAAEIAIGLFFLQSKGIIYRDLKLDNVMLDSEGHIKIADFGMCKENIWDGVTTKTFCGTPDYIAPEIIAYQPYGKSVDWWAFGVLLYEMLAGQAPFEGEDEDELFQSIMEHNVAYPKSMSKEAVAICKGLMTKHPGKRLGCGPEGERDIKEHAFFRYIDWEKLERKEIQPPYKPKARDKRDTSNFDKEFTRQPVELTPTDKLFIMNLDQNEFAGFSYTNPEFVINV
For assay [17] the target is unchanged. Conditions: at 1 µM. This is another data set of the same source.
For assay [18], the target named is T3, Serine/threonine-protein kinase D1 (Homo sapiens) (UniProt Q15139).
T3 sequence (whole entry): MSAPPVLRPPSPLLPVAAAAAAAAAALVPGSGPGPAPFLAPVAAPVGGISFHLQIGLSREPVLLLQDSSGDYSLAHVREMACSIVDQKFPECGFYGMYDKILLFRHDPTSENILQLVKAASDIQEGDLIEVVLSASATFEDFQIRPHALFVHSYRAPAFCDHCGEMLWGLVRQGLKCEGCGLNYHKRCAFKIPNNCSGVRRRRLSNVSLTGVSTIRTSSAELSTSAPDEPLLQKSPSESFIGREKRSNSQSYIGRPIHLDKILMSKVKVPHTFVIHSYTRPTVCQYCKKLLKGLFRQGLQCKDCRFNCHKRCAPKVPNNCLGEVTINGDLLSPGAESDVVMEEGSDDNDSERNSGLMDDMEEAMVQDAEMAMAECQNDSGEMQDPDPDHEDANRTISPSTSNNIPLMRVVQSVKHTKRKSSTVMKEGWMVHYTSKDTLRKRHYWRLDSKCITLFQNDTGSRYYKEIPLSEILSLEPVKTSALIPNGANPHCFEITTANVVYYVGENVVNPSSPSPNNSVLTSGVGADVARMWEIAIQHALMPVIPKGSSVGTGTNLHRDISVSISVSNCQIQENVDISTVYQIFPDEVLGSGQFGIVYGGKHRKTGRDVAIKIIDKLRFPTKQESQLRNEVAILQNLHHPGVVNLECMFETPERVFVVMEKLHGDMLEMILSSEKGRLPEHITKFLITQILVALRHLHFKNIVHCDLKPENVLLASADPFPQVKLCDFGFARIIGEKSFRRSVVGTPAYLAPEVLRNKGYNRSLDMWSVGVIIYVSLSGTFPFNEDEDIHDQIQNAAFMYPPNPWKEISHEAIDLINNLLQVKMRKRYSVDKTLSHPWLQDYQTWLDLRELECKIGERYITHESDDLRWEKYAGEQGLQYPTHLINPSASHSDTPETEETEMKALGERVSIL
Conditions: at 0.1 µM.

Assay [19] concerns the target T3, Serine/threonine-protein kinase D1 (Homo sapiens). Conditions: at 1 µM.
Assay [20] has as its target T4, Serine/threonine-protein kinase D2 (Homo sapiens) (UniProt Q9BZL6).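 Further: reported percent inhibition values are means, part of the GSK PKIS kinase panel screen.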
T4 sequence (whole entry): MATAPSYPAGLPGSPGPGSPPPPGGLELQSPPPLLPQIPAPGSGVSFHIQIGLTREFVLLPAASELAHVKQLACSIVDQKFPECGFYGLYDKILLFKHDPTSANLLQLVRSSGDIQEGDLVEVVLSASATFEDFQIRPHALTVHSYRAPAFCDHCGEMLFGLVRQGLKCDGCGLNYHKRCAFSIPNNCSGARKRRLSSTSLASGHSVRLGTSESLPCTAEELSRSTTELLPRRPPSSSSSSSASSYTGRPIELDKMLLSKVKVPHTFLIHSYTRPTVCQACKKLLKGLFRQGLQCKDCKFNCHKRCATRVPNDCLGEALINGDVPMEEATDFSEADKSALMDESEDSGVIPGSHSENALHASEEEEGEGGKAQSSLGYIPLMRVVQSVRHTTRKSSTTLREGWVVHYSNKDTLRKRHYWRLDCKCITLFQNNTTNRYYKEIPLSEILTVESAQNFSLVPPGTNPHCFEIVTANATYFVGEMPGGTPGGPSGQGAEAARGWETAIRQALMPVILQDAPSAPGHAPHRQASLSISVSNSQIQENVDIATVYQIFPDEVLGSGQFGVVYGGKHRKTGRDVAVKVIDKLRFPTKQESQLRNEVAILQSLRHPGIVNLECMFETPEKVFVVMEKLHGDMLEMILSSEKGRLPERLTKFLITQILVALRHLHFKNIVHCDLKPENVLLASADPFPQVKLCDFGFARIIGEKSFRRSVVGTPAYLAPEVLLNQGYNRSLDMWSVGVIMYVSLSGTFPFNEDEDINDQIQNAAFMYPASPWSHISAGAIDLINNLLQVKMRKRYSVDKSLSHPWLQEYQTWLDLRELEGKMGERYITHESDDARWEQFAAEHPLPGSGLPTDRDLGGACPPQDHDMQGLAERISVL
Conditions: at 0.1 µM.

The term inhibition denotes the drop in the measured response relative to a control, in per cent.

Protein kinase C eta type (Homo sapiens), sequence (P24723 whole entry): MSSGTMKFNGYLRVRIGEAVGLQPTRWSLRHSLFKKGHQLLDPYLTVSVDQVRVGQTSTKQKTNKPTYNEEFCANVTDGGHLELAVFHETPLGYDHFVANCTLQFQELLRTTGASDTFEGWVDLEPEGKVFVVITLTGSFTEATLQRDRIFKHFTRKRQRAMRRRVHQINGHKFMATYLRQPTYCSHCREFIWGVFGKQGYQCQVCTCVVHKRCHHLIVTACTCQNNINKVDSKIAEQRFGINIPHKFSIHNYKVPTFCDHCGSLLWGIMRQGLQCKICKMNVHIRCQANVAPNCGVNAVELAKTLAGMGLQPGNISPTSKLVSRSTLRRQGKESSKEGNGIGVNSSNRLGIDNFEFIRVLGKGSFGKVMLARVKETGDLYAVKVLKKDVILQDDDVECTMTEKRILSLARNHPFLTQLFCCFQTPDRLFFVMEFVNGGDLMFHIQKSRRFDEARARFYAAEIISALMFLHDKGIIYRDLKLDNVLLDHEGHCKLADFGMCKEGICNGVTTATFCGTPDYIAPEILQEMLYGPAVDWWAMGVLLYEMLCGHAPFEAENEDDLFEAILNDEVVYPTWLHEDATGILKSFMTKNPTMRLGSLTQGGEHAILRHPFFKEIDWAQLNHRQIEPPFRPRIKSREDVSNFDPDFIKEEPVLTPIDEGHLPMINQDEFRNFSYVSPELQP
Protein kinase C theta type (Homo sapiens), sequence (Q04759 whole entry, looked up): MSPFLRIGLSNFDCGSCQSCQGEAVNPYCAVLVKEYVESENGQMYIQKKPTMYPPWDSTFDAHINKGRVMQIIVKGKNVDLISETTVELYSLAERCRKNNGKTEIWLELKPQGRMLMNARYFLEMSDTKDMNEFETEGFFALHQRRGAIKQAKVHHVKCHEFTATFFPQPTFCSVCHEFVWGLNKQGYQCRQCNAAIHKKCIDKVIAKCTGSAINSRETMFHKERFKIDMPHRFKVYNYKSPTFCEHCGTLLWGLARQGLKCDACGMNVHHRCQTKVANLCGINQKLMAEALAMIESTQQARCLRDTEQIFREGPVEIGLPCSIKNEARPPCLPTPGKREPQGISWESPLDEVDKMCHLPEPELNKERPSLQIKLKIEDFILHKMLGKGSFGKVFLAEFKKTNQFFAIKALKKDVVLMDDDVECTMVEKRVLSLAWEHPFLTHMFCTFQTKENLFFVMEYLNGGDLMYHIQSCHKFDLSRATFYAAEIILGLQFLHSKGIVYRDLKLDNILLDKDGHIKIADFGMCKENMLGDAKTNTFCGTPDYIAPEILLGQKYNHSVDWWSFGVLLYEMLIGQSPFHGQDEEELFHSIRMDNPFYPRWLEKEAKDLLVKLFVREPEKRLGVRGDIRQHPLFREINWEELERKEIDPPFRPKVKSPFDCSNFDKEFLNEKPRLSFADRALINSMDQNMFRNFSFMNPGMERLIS

Turning to `COc1cc2c(cc1Nc1nc(Nc3cccc(F)c3C(N)=O)c3cc[nH]c3n1)N(C(=O)CN1CCN(C(C)C)CC1)CC2`, the inhibition was -0.05% in [1]; 3.63% in assay [2]; 2.83% in [3]; 3.39% in [4]; 1.01% in assay [5]; 0.6% in assay [6]. For the same compound, the inhibition in [7] was 3.47%; in assay [8] it was 0.59%; in assay [9], 1.37%; in assay [10], 1.36%; in [11], 3.85%; in assay [12], -0.63%. For the same compound, the inhibition was -1.02% in assay [13]; 2.08% in [14]; 5.05% in [15]; 1.31% in [16]; 2.64% in [17]; 4.89% in assay [18]. The inhibition worked out at 12.4% in [19] and 4.84% in [20].
In the case of `O=C(O[C@H]1CN[C@H](C#Cc2cc3ncnc(Nc4ccc(OCc5cccc(F)c5)c(Cl)c4)c3s2)C1)N1CCOCC1`, the inhibition in assay [1] was 0.08%; in assay [2], 2.39%; in assay [3], 3.33%; in assay [4] it was 0.97%; in assay [5] it was -4.52%; in [6] it was 1.43%. Besides, the inhibition amounted to 2.48% in [7]; 2.88% in assay [8]; 5.07% in assay [9]; 4.27% in assay [10]; 5.45% in assay [11]; 1.77% in assay [12]. The inhibition in [13] worked out at 0.9%; in [14], 3.84%; in [15], 5.14%; in assay [16], 2.11%; in assay [17], 1.21%; in [18], 4.61%. Moreover, the values for the inhibition in assay [19] and in [20] were 6.86% and 6.18%, respectively.
Turning to `CCCNc1cccc(-n2ncc3c(N/N=C/c4ccncc4)ncnc32)c1`, the inhibition is 1.19% in [1]; 1.59% in [2]; 3.62% in assay [3]; 0.98% in [4]; 1.45% in assay [5]; 1.35% in assay [6]. Further, the inhibition in assay [7] is 5.99%; in [8], 2.17%; in assay [9], 2.92%; in assay [10], 1.35%; in assay [11], 5.49%; in assay [12], 3.86%. For the same compound, the inhibition in assay [13] was found to be 12.5%; in [14], 1.36%; in assay [15], 2.98%; in [16], 3.39%; in assay [17] it was 3.89%; in assay [18], 2.19%. Further, the inhibition was 1.22% in [19] and -2.37% in [20].
`CS(=O)(=O)CCNCc1ccc(-c2ccc3ncnc(Nc4ccc(OCc5cccc(C(F)(F)F)c5)cc4)c3c2)o1`: the inhibition in assay [1] is 0.06%; in assay [2], 1.97%; in assay [3], 4.62%; in [4], 1.05%; in [5], 2.11%; in assay [6], 1.32%. Further, the inhibition in [7] was 0.08%; in [8], 6.28%; in assay [9] it was 4.9%; in assay [10], 2.65%; in assay [11] it was -0.26%; in assay [12] it was 2.37%. Besides, the inhibition in assay [13] is 2.7%; in assay [14], 2.36%; in assay [15] it was 5.13%; in [16], 1.56%; in [17], 3.15%; in assay [18], 4.62%. Further, the inhibition was 6.2% in [19] and 5.3% in assay [20].
Take `NS(=O)(=O)c1ccc(N/N=C2\C(=O)Nc3cccc(CCc4ccncc4)c32)cc1`: the inhibition was 6.76% in [1]; 1.41% in assay [2]; 1.07% in [3]; 0.11% in [4]; 0.43% in [5]; -0.59% in assay [6]. In addition, the inhibition is -0.96% in [7]; -1.41% in assay [8]; 1.16% in assay [9]; -0.97% in assay [10]; -0.16% in assay [11]; 0.18% in assay [12]. Also, the inhibition in assay [13] was 1.06%; in [14], 0.33%; in [15], -0.34%; in [16], -0.03%; in assay [17], 0.05%; in assay [18] it was 1.18%. Further, the inhibition in [19] is 1.94%; in assay [20] it was 0.05%.
